# In PubChem BioAssay (NCI):
# The panel holds about 83,000 compounds, 20% with a hit somewhere; the sample as a whole holds those more often.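 The endpoint reported here, percent growth, reads 100 for growth as untreated, 0 for no net growth and -100 for all cells dead.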 Activity calls are given as the source filed them. How the source made its calls: active means growth percent below 10; inactive means the rest.
# Tested on: HL-60(TB) leukemia
# Test: NCI-60 one-dose screen, 48 h (100 = growth as untreated, 0 = no growth, -100 = all killed)
# Conditions: 10 µM unless noted
row,Compound,growth
1,O=C(O)COc1ccc([N+](=O)[O-])cc1Cl,108% (inactive)
2,NC(=O)c1ccc2c(c1)OCO2,103% (inactive)
3,CCCOC(=O)Nc1nc2ccc(SCC(C)C)cc2s1,15.9% (inactive)
4,CC/C=C\C[C@@H]1C/C=C2/C(=O)C=C[C@H]2C/C=C\CCCC(=O)O1,-26% (active)
5,NNc1ncccn1,103% (inactive)
6,COC(=O)[C@]12CC[C@@H](C)[C@H](C)[C@@H]1C1=CC(=O)[C@@H]3[C@@]4(C)C[C@@H](O)[C@H](O)[C@@]5(C)COC(=C45)C[C@@]3(C)[C@]1(C)CC2,41.9% (inactive)
7,Cc1nc2scc(-c3ccccc3)n2c(=O)c1CCO,112% (inactive)
8,CCCCCCOc1ccc(/C=N/Nc2cc(C)nc3ccc(Cl)cc23)cc1,8.19% (active)
9,Cc1ccc(N)cc1CN1C(=O)c2ccccc2C1=O,107% (inactive)
10,O=C1CC[C@@H](C(=O)N[C@H]2CSSC[C@@H](C(=O)N/C=C/c3ccc(O)cc3)NC(=O)[C@H](Cc3ccccc3)NC(=O)[C@@H]3CCCN3C(=O)[C@@H]3CCCN3C2=O)N1,74% (inactive)
11,CCCc1cc2c(cc1Br)OCO2,103% (inactive)
12,COc1cc(/C=C2\C(=O)Nc3ccc(N(C)C)cc32)cc(OC)c1OC,27.5% (inactive)
13,CCC(C)(O)Cc1ccc(Cl)cc1 (stereo not given),96% (inactive)
14,COc1cc(/C=N/Nc2ncnc3c2c(C)nn3-c2ccc(F)cc2)ccc1O,98.3% (inactive)
15,CNC(=O)c1c(NC(=O)c2ccc(C(C)(C)C)cc2)sc2c(CN(C)C)c(O)ccc12,-33% (active)
16,CCOC(=O)C1=C(C)N2C(=NC3=C(CCC/C3=C\c3ccc(Cl)cc3)C2c2ccc(Cl)cc2)S1 (stereo not given),-10.8% (active)
17,O=C(NCCCCCCCNC(=O)OCc1ccc2c(Cl)cc(Cl)c(O)c2n1)OCc1ccc2c(Cl)cc(Cl)c(O)c2n1,-45.9% (active)
18,NC(N)=N/N=C(\c1ccccc1)C(O)c1ccccc1 (stereo not given),96.7% (inactive)
19,COc1ccc(C2=NNC(c3ccc(Oc4nc5c(c(=O)n(C)c(=O)n5C)n4C)c(OC)c3)C2)cc1 (stereo not given),90.6% (inactive)
20,CN=C1C=CC(=C(c2ccc(N(C)C)cc2)c2ccc(N(C)C)cc2)C=C1,-1.23% (active)

row,Compound,growth
1,COC(=O)[C@]12CC[C@@H](C)[C@H](C)[C@@H]1C1=CC[C@@H]3[C@@]4(C)C(C=O)=C[C@@](C)(COS(C)(=O)=O)C4[C@H](O)C[C@@]3(C)[C@]1(C)CC2 (stereo not given in full),-34.4% (active)
2,COc1ccc(-c2nc3sccn3c2-c2cc(-c3cc(OC)c(OC)c(OC)c3)on2)cc1,23.5% (inactive)
3,COc1cc(OC)c(NC(=O)n2ncc3cc(Nc4ncnc5ccccc45)ccc32)cc1Cl,82.9% (inactive)
4,CC1=CC(C)(C)NC(=S)N1c1ccc(S(=O)(=O)O)c2cccc(S(=O)(=O)O)c12,106% (inactive)
5,C/C(=N\O)c1ccc(NC(=O)CSc2nnc(-c3cc(-c4ccc(S(C)(=O)=O)cc4)nc4ccccc34)n2-c2ccccc2)cc1,84% (inactive)
6,CC1(C)CC(=O)CC2(C1)N=C(N)Nc1nc3ccccc3n12 (stereo not given),92.5% (inactive)
7,COc1cccc(NC(=O)Nc2ccc(Nc3ncnc4sc5c(c34)CCN(C(=O)CCl)C5)cc2)c1,90% (inactive)
8,O=C(/C=C(/C=C/c1coc2ccccc12)OB(F)F)/C=C/c1coc2ccccc12,88.6% (inactive)
9,CCCCCCCCOC(=O)c1c(C)[nH]c(/C=C2\N=C(c3ccc[nH]3)C=C2OC)c1C,4.96% (active)
10,Cc1nc2ccccc2n1-c1ncnc2c1CC(C)c1ccccc1N2C (stereo not given),83.8% (inactive)
11,N#Cc1c(N)nc2c(c1N)C(c1ccc(Cl)cc1)C1=C(CCCC1=O)N2c1sc2c(c1C#N)CCCC2 (stereo not given),89.2% (inactive)
12,COc1ccc(C(=O)c2cc3c(N)c(C(=O)Nc4ccc(Cl)cc4)sc3nc2C)cc1,62.9% (inactive)
13,O=C(CN1C(=O)S/C(=C\C(Cl)=C\c2ccccc2)C1=O)NC1C=CS(=O)(=O)C1 (stereo not given),-5.2% (active)
14,COC1=CC(=O)c2c(O)c3c(c(O)c2C1=O)CC(C)(O)OC3 (stereo not given),-57.1% (active)
15,COc1ccc(Cl)cc1C(=O)Nc1nc2ccc(Cl)cc2s1,103% (inactive)
16,S=c1nc(-c2ccccn2)c(-c2ccccn2)n[nH]1,92.8% (inactive)
17,COc1ncc(-c2ccc3nccc(C#CCN4CCN(S(C)(=O)=O)CC4)c3c2)cc1NS(=O)(=O)c1ccc(F)cc1F,-18.6% (active)
18,COc1ccc(C(=O)N/N=C/c2ccc(O)cc2O)cc1Nc1ccnc(C(F)(F)F)c1,14.4% (inactive)
19,c1ccc(Nc2nc3c(s2)CCc2c[nH]cc2-3)nc1,2.15% (active)
20,COc1cccc(C2(C)Nc3ccccc3-c3nc4ccccc4n32)c1 (stereo not given),89.1% (inactive)
